EBV LMP1 NFkB: inhibitors of Epstein-Barr LMP1-induced NF-kappaB reporter; AID 504558; LMP1-induced NF-kappaB luciferase reporter cells, luminescence; inhibition, % at 12.5 µM; 0.69% of 350,000 active; in the data active means inhibition above about 41%; inconclusive means no clear call, values can overlap the other calls;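 further: 0% = neutral control wells and 100% = reference inhibitor control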
LGR2 inh: inhibitors of bursicon-induced Drosophila LGR2 receptor cAMP signaling | HEK293 LGR2, CRE-luciferase, bursicon-stimulated, 4 h | inhibition, % at 9.99 µM | 0.35% of 380,000 active | AID 720647;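 active means drop in luminescence signal, shown as inhibition above about 50% in the replicate tests, limit read from the data, passing the limit was not always enough; inconclusive means probably only some replicates passing the limit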;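 further: agonist challenge used bursicon conditioned medium at about half maximal strength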
TROY signal inh: TROY signaling inhibition | Q293 LMP1-TROYcd NF-kB luciferase reporter, 4 h | inhibition, % at 10 µM | 0.98% of 360,000 active | AID 1347056;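 active means compounds whose plate-normalised and pattern-corrected inhibition of the luciferase reporter signal at the single screening dose is 50% or more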
TWEAK Fn14 block: inhibitors of TWEAK-Fn14 interaction signaling; TWEAK-stimulated Fn14 reporter cells, luciferase luminescence, 8 h; inhibition, % at 10 µM; 2% of 360,000 active; in the data active means inhibition above about 50%
EWS-Fli block: blocks EWS/Fli oncoprotein-driven transcription | A673 NR0B1-luciferase reporter, viability-normalised | inhibition, % at 12.6 µM | 0.67% of 350,000 active;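 active means mean inhibition of at least 50% after viability correction, with every replicate also passing that limit; inconclusive means mean reaches 50% but only one of two replicates passes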;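 further: firefly luciferase signal divided by Alamar Blue viability fluorescence both relative to DMSO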
PAX8 inh HTS: PAX8 transcriptional activity inhibition. RMG-I TPO-luciferase reporter, SteadyGlo, 24 h. inhibition, % at 12.6 µM. 1.2% of 360,000 active. AID 652154;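 active means mean replicate inhibition at least 60% with every replicate also reaching 60%; inconclusive means only one of the two criteria is met; inactive means mean below 60% and not all replicates reaching 60%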;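 further: luciferase light reporting Pax8 driven TPO promoter activity; plate controls were median of neutral control wells for no effect and mitoxantrone controls for full effect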
* hit, by the source's call; ? = inconclusive; / = not tested or not shown. Hits are enriched below; roughly 3.1% of the tested compounds scored in any of these assays.

SMILES	EBV LMP1 NFkB	LGR2 inh	TROY signal inh	TWEAK Fn14 block	EWS-Fli block	PAX8 inh HTS
COc1ccc(Br)cc1C(=O)Nc1ccc(C(=O)O)cc1	5	13	-16	-32	-1	-7
COCCNC(=O)/C(C#N)=C/c1cccc(/C=C(\C#N)C(=O)NCCOC)c1	16	-1	28	65*	16	13
COCCCNC(=O)CSc1nc2cc3c(cc2c(=O)n1CCCC(=O)NCc1ccc(OC)cc1)OCO3	5	7	-14	-1	-1	8
CCOCCn1c(COc2ccc(C)cc2)nc2ccccc21	-20	-23	-91	-45	/	-132
COc1cccc(C(=O)NC(=S)N2CCN(c3ccc(C(F)(F)F)cc3[N+](=O)[O-])CC2)c1	4	2	16	-41	64*	1
COc1ccc(CC(C(=O)Nc2cccc(F)c2)c2nn[nH]n2)c(OC)c1 (stereo unspecified)	-14	/	65*	51*	/	-5
Cc1ccc(S(=O)(=O)CCSC(=N)N)cc1	-6	17	-10	20	11	69*
C[C@@H]1CCCCO[C@H](CN(C)C)[C@H](C)CN([C@@H](C)CO)C(=O)c2cc(NS(=O)(=O)c3ccc(Cl)cc3)ccc2O1	/	-15	/	/	10	97*
O=C(Nc1ccc(NC(=O)c2ccccn2)cc1)C(=O)Nc1ccc2c(c1)OCCO2	-10	11	-5	-36	-19	-2
C[C@@H]1CN([C@@H](C)CO)C(=O)Cc2cc(NC(=O)NC3CCCCC3)ccc2O[C@H]1CN(C)Cc1ccc(Oc2ccccc2)cc1	/	46	/	/	12	71*
COc1cc(N(C)C)c([N+](=O)[O-])cc1C(=O)N1CCN(Cc2ccccc2)CC1	51*	-1	12	-2	-4	1
Nc1c(Cl)ncnc1N/N=C/c1ccccn1	/	5	/	/	/	67*
CCOC(=O)Cc1ccc(Nc2nc(NCc3cccs3)nc3ccsc23)cc1	/	2	55*	65*	1	5
CCCCCCCN(C(=O)CCl)c1cccc(C)c1	1	1	-9	17	/	103*
O=C(C1CCCCC1)N1CC2(C1)[C@H](c1ccccc1)[C@H](CO)N2CCC(F)(F)F	/	-15	/	/	18	-14
COc1ccc(CN(C)C[C@@H]2Oc3c(NS(C)(=O)=O)cccc3C(=O)N([C@@H](C)CO)C[C@H]2C)cc1	/	-18	/	/	/	-17
COc1ccccc1OCCn1cc(C(=O)O)c2ccccc21	-9	29	-25	63*	-3	5
COc1ccc(C#Cc2ccc([C@@H]3[C@H](CO)N4CCCCN(C(=O)Nc5cccc(F)c5)C[C@@H]34)cc2)cc1	/	11	/	/	33	76*
O=C(C1CCCCC1)N1CCN=C1SCc1cccc([N+](=O)[O-])c1	11	45	26	54*	15	11
COc1cc2c(cc1OC)C(C)N(C(=O)c1c(C)noc1C)CC2 (stereo unspecified)	-5	/	0	-3	-3	13
Cc1ccc(Sc2cc(NCCCO)c([N+](=O)[O-])c3nonc23)cc1	14	9	21	55*	17	11
COc1cccc(C(C)(O)c2nc(-c3cc(F)cc(F)c3)cs2)c1 (stereo unspecified)	/	12	31	54*	18	-7
Cc1cc(C(=O)N/N=C/c2ccc(Cl)c([N+](=O)[O-])c2)c(C)n1-c1ccc(F)cc1	3	3	42	63*	3	16
C[C@@H]1CN([C@@H](C)CO)C(=O)c2cc(C#CCN(C)C)cnc2O[C@H]1CN(C)C(=O)CN1CCOCC1	/	5	/	/	8	-9
Cc1cc(C2=NNC(=NC3CC3)SC2)c(C)n1-c1c(C)n(C)n(-c2ccccc2)c1=O	0	20	-5	9	/	2
SMILES	EBV LMP1 NFkB	LGR2 inh	TROY signal inh	TWEAK Fn14 block	EWS-Fli block	PAX8 inh HTS
C[C@H]1CCCCO[C@@H](CN(C)C(=O)Nc2ccc(C(F)(F)F)cc2)[C@@H](C)CN([C@@H](C)CO)C(=O)c2cc(NC(=O)CCC(F)(F)F)ccc2O1	/	?	/	/	8	50
O=C(C[C@@H]1C[C@@H]2c3cc(NC(=O)c4ccc5c(c4)OCO5)ccc3O[C@@H]2[C@@H](CO)O1)NCc1ccc(Oc2ccccc2)cc1	/	68*	/	/	?	11
Cc1ccc(S(=O)(=O)N2CCOc3ccccc32)c(C)c1NS(C)(=O)=O	-3	6	3	95*	6	10
Cc1c(C(=O)Nc2ccc(F)cc2)oc2ccc(S(=O)(=O)N3CC(C)CC(C)C3)cc12 (stereo unspecified)	13	11	29	54*	17	/
COC(=O)c1cnn(-c2cc(Oc3cccc(C)c3)ncn2)c1N	-9	/	/	91*	/	/
C=CCn1c(C)cc(C(=O)CSc2nc3ccccc3c(=O)[nH]2)c1C	-13	/	-12	14	/	-183
O=C(NCC[C@@H]1CC[C@H](NC(=O)C2CC2)[C@H](CO)O1)c1cc(Cl)cc(Cl)c1	/	-7	/	/	5	/
CCCC(=O)Nc1ccc2c(c1)C(=O)N(C)C[C@@H](OC)[C@@H](C)CN(CC1CCCC1)[C@H](C)CO2	/	-9	/	/	-5	/
O=C(Nc1ccc(-c2nc3ccccc3[nH]2)cc1)c1ccccc1NS(=O)(=O)c1ccc(F)cc1	6	-10	58*	8	/	-17
O=C(COc1ccc2c(c1)OCO2)Nc1nccs1	19	61*	35	66*	14	-73
Cc1ccc(S(=O)(=O)Nc2ccc3c(c2)C(=O)N([C@H](C)CO)C[C@@H](C)[C@@H](CN(C)C(=O)c2ccccc2)OCCCC[C@H](C)O3)cc1	/	-12	/	/	-10	-24
Cc1c(CCO)c(=O)n2n1CCCC2	52*	4	-2	-1	8	-13
COc1ccc(NC(=O)Nc2ccc3c(c2)C(=O)N([C@H](C)CO)C[C@@H](C)[C@@H](CN(C)Cc2ccc4c(c2)OCO4)OCCCC[C@@H](C)O3)cc1	/	15	/	/	-14	2
CS(=O)(=O)Nc1ccc2c(c1)[C@H]1C[C@@H](CC(=O)N3CCc4ccccc4C3)O[C@H](CO)[C@H]1O2	/	2	/	/	-2	9
C[C@H](CO)N1C[C@H](C)[C@H](CN(C)CC2CC2)Oc2ccc(NC(=O)C3CC3)cc2CC1=O	/	2	/	/	10	4
COc1ccc(C(=O)/C=C/c2ccccc2)c(O)c1	-3	/	-65	21	-68	/
CC1=C([C@H](O)c2ccccc2)[C@H](CO)n2c(=O)n(-c3ccccc3)c(=O)n2C1	/	/	/	/	-5	-21
Cc1ccc(S(=O)(=O)N(C)C[C@@H]2Oc3cc(C4=CCCC4)ccc3S(=O)(=O)N([C@@H](C)CO)C[C@H]2C)cc1	/	0	/	/	10	71*
C[C@@H]1CCCCO[C@H](CN(C)Cc2ccc(C(=O)O)cc2)[C@@H](C)CN([C@H](C)CO)C(=O)c2cc(NS(=O)(=O)c3ccc(F)cc3)ccc2O1	/	24	/	/	-14	-4
CC(C)C#Cc1cnc2c(c1)C(=O)N([C@H](C)CO)C[C@@H](C)[C@H](CN(C)C(=O)Nc1ccc(F)cc1)O2	/	-6	/	/	-7	6
CC1(C)CN(O)CCN1O	8	-3	-23	2	73*	17
COC(=O)c1ccc(NCc2cc(O)ccc2O)cc1O	-61	42	-9	83*	57*	35
CCc1ccc(S(=O)(=O)Nc2cc(SCC(=O)O)c(O)c3ccccc23)cc1	3	45	60*	83*	-26	23
C[C@@H]1CN([C@H](C)CO)C(=O)c2cccc(NS(=O)(=O)c3ccccc3)c2O[C@@H]1CN(C)C(=O)Nc1cccc2ccccc12	/	-14	/	/	8	-9
Cc1nc(SCC(=O)N2CCN(c3ccccc3)CC2)c2oc3ccccc3c2n1	1	/	24	52*	/	/
CN(C(=O)CN1C(=O)c2ccccc2S1(=O)=O)C1CCCCC1	6	-8	75*	70*	-14	-84
COc1ccccc1-n1cc2c([N+](=O)[O-])cc([N+](=O)[O-])cc2n1	2	9	-32	51*	-10	-1
COCC#Cc1cnc2c(c1)C(=O)N([C@@H](C)CO)C[C@@H](C)[C@@H](CN(C)C(=O)Cc1cccnc1)O2	/	9	/	/	5	-8
